Results from PubChem BioAssay AID1159580 (chemical genetic matrix, 2015).
Hit rate of the full screen: of about 5,500 compounds, about 2,000 (36%) were called active. Not shown: some 18% with an inconclusive outcome. Rule as the data show it: active = normalized growth mostly below about 0.91 (no sharp cut-off); inconclusive = no clear call, values can overlap the other calls; inactive = mostly above about 0.92. The list shows a part of the results.

Test: chemical genetic growth profiling, strain panel (AID 1159580);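 also: tested at 20 µM; growth read once vehicle control cultures reached saturation at 30 °C; 1 = growth at the plate median or of vehicle wells; lower values mean less growth of the strain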
Details: growth OD

Measured: normalized growth

CC(=O)c1cc(CC=C(C)C)c(O)c(CC=C(C)C)c1
inactive: S. cerevisiae deletion strains, locus YJL187C, strain SWE1 (second series), active compounds read low 0.961 | S. cerevisiae deletion strains, locus YJL187C, strain SWE1, active compounds read low 1.01 | S. cerevisiae deletion strains, locus YJR043C, strain POL32, active compounds read low 0.998 | S. cerevisiae deletion strains, locus YKL009W, strain mrt4, active compounds read low 0.947 | S. cerevisiae deletion strains, locus YKL068W, active compounds read low 0.969 | S. cerevisiae deletion strains, locus YKL085W, strain MDH1 (second series), active compounds read low 0.967 | S. cerevisiae deletion strains, locus YKL085W, strain MDH1, active compounds read low 0.967 | S. cerevisiae deletion strains, locus YKL160W, strain elf1, active compounds read low 1 | S. cerevisiae deletion strains, locus YKR026C, strain gcn3, active compounds read low 1.01 | S. cerevisiae deletion strains, locus YKR091W, strain srl3, active compounds read low 1.01 | S. cerevisiae deletion strains, locus YLL001W, strain dnm1, active compounds read low 1 | S. cerevisiae deletion strains, locus YLL026W, active compounds read low 1.01 | S. cerevisiae deletion strains, locus YLL041C, strain sdh2, active compounds read low 1.01 | S. cerevisiae deletion strains, locus YLR027C, strain aat2, active compounds read low 1.01 | S. cerevisiae deletion strains, locus YLR039C, strain RIC1, active compounds read low 0.697 | S. cerevisiae deletion strains, locus YLR058C, strain SHM2, active compounds read low 0.982 | S. cerevisiae deletion strains, locus YLR102C, strain apc9, active compounds read low 0.964 | S. cerevisiae deletion strains, locus YLR221C, strain rsa3, active compounds read low 1 | S. cerevisiae deletion strains, locus YLR258W, strain gsy2, active compounds read low 1.01 | S. cerevisiae deletion strains, locus YLR262C, strain YPT6 (second series), active compounds read low 0.949 | S. cerevisiae deletion strains, locus YLR262C, strain YPT6, active compounds read low 0.747 | S. cerevisiae deletion strains, locus YLR268W, strain sec22, active compounds read low 0.924 | S. cerevisiae deletion strains, locus YLR320W, strain mms22, active compounds read low 1.01 | S. cerevisiae deletion strains, locus YLR330W, strain CHS5, active compounds read low 0.923 | S. cerevisiae deletion strains, locus YLR342W, strain FKS1 (second series), active compounds read low 1.03 | S. cerevisiae deletion strains, locus YLR342W, strain FKS1, active compounds read low 1.02 | S. cerevisiae deletion strains, locus YLR357W, strain rsc2, active compounds read low 1.04 | S. cerevisiae deletion strains, locus YLR370C, strain arc18, active compounds read low 1 | S. cerevisiae deletion strains, locus YLR371W, strain rom2, active compounds read low 0.968 | S. cerevisiae deletion strains, locus YLR384C, strain iki3, active compounds read low 1.01 | S. cerevisiae deletion strains, locus YML016C, strain PPZ1, active compounds read low 0.992 | S. cerevisiae deletion strains, locus YML032C, strain rad52, active compounds read low 0.988 | S. cerevisiae deletion strains, locus YML120C, strain ndi1, active compounds read low 0.997 | S. cerevisiae deletion strains, locus YML124C, strain tub3, active compounds read low 0.965 | S. cerevisiae deletion strains, locus YMR058W, strain fet3, active compounds read low 1.01 | S. cerevisiae deletion strains, locus YMR078C, strain ctf18, active compounds read low 0.962 | S. cerevisiae deletion strains, locus YMR125W, strain sto1, active compounds read low 1.02 | S. cerevisiae deletion strains, locus YMR129W, active compounds read low 1.01 | S. cerevisiae deletion strains, locus YMR205C, strain PFK2, active compounds read low 1.01 | S. cerevisiae deletion strains, locus YMR223W, strain ubp8, active compounds read low 0.951 | S. cerevisiae deletion strains, locus YMR231W, strain pep5, active compounds read low 1.01 | S. cerevisiae deletion strains, locus YMR307W, strain GAS1, active compounds read low 0.833 | S. cerevisiae deletion strains, locus YNL067W, strain RPL9B, active compounds read low 0.925 | S. cerevisiae deletion strains, locus YNL071W, strain lat1, active compounds read low 1.01 | S. cerevisiae deletion strains, locus YNL128W, strain TEP1, active compounds read low 0.917 | S. cerevisiae deletion strains, locus YNL153C, strain GIM3, active compounds read low 0.985 | S. cerevisiae deletion strains, locus YNL209W, strain ssb2, active compounds read low 1.01 | S. cerevisiae deletion strains, locus YNL233W, strain BNI4, active compounds read low 0.953 | S. cerevisiae deletion strains, locus YNL248C, strain rpa49, active compounds read low 1.01 | S. cerevisiae deletion strains, locus YNL250W, strain rad50, active compounds read low 0.979 | S. cerevisiae deletion strains, locus YNL271C, strain bni1, active compounds read low 0.962 | S. cerevisiae deletion strains, locus YNL298W, strain CLA4, active compounds read low 0.979 | S. cerevisiae deletion strains, locus YNL307C, strain MCK1, active compounds read low 0.955 | S. cerevisiae deletion strains, locus YNL322C, strain KRE1 (second series), active compounds read low 1.01 | S. cerevisiae deletion strains, locus YNR049C, strain mso1, active compounds read low 1.01 | S. cerevisiae deletion strains, locus YNR052C, strain pop2, active compounds read low 0.989 | S. cerevisiae deletion strains, locus YOL006C, strain TOP1, active compounds read low 0.75 | S. cerevisiae deletion strains, locus YOL012C, strain htz1 0.849 | S. cerevisiae deletion strains, locus YOL147C, strain pex11, active compounds read low 0.981 | S. cerevisiae deletion strains, locus YOR001W, strain rrp6, active compounds read low 1.02 | S. cerevisiae deletion strains, locus YOR061W, strain CKA2, active compounds read low 0.978 | S. cerevisiae deletion strains, locus YOR069W, strain VPS5, active compounds read low 0.986 | S. cerevisiae deletion strains, locus YOR070C, strain gyp1, active compounds read low 1.02 | S. cerevisiae deletion strains, locus YOR080W, strain dia2, active compounds read low 1.02 | S. cerevisiae deletion strains, locus YOR083W, strain WHI5, active compounds read low 1 | S. cerevisiae deletion strains, locus YOR106W, strain vam3, active compounds read low 0.995 | S. cerevisiae deletion strains, locus YOR136W, strain idh2, active compounds read low 0.973 | S. cerevisiae deletion strains, locus YOR144C, strain elg1, active compounds read low 0.981 | S. cerevisiae deletion strains, locus YOR265W, strain rbl2, active compounds read low 1.02 | S. cerevisiae deletion strains, locus YOR270C, strain vph1, active compounds read low 0.949 | S. cerevisiae deletion strains, locus YOR290C, strain snf2, active compounds read low 1.02 | S. cerevisiae deletion strains, locus YOR316C, strain cot1, active compounds read low 0.979 | S. cerevisiae deletion strains, locus YPL051W, strain arl3, active compounds read low 1.01 | S. cerevisiae deletion strains, locus YPL078C, strain atp4, active compounds read low 1.01 | S. cerevisiae deletion strains, locus YPL106C, strain sse1, active compounds read low 1.06 | S. cerevisiae deletion strains, locus YPL240C, strain hsp82, active compounds read low 1.02 | S. cerevisiae deletion strains, locus YPL241C, strain CIN2, active compounds read low 0.974 | S. cerevisiae deletion strains, locus YPR119W, strain clb2, active compounds read low 0.987 | S. cerevisiae deletion strains, locus YPR141C, strain kar3, active compounds read low 0.97 | S. cerevisiae deletion strains, locus YPR163C, strain tif3, active compounds read low 0.952 | S. cerevisiae deletion strains, locus YPR167C, strain met16, active compounds read low 0.974 | S. cerevisiae deletion strains, strain wtn01, active compounds read low 0.908 | S. cerevisiae strains, strain wild type, active compounds read low 0.957
active: S. cerevisiae deletion strains, locus YKR001C, strain vps1, active compounds read low 0.898 | S. cerevisiae deletion strains, locus YLR418C, strain cdc73, active compounds read low 0.758 | S. cerevisiae deletion strains, locus YOR184W, strain ser1, active compounds read low 0.838
